Data as given in PubChem BioAssay (NCATS).
Results filed as inconclusive are left out. Where a call stands in place of a potency, no number is given. A number with no mark means an inactive call. Activity calls are given as the source filed them. Calls follow the shape of the dose curve; as a rule, active = well fitted inhibition curve with a large enough effect; inconclusive = small, poorly fitted or top-dose-only effect; inactive = no such curve, though single readings can be large or run the other way.

Key:
[1] = system: Zika virus NS2B-NS3 protease (unlinked complex); assay: Primary screen GU Rhodamine qHTS for Zika virus inhibitors: Unlinked NS2B-NS3 protease assay (AID 1347159); also: nearly all actives have a fitted effect of over 60% in size
In short: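 A qHTS format was used, with compound concentrations ranging up to 114 microM. Each compound was preincubated with 25 nM NS2B-NS3 protease, and the substrate was then added at 1.5 microM. Curves were fitted with a 4-parameter Hill model.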

[2] = system: Zika virus NS2B-NS3 protease (linked construct); assay: Primary screen NINDS Rhodamine qHTS for Zika virus inhibitors (AID 1347160); also: nearly all actives have a fitted effect of over 55% in size
In short: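 Kinetic fluorescence (Ex 480 nm, Em 540 nm) over 15 min with 1.5 microM Rhodamine110 peptide and 25 nM linked protease.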

Row | SMILES | Potency [1] | Potency [2] | activity change, negative = inhibition [1]
1 | COC(=O)C(CC1(O)c2ccccc2N2C(=O)C(CC(C)C)NC21)n1cnc2ccccc2c1=O (configuration not stated) | inactive | inactive | –
2 | C=CC(C)(CC/C=C(\C)C(=O)OC)OC1OC(COC(=O)CC(C)(O)CC(=O)O)C(O)C(O)C1O (configuration not stated) | inactive | inactive | –
3 | CC(=O)OC(C)(C)/C=C/C(=O)[C@](C)(O)C1[C@H](O)C[C@@]2(C)[C@@H]3CC=C4[C@@H](C[C@H](O[C@@H]5O[C@H](CO)[C@@H](O)[C@H](O)[C@H]5O)C(=O)C4(C)C)[C@]3(C)C(=O)C[C@]12C (some centres not stated) | inactive | inactive | –
4 | C/C(=C\CO)CC/C=C(\C)C(=O)O[C@@H]1O[C@H](CO)[C@@H](O)[C@H](O)[C@H]1O | inactive | inactive | –
5 | CCNC(=O)OC1CCN(c2nncc3cc(OC)c(OC)cc23)CC1 | inactive | inactive | –
6 | Cc1ncc(Cl)cc1NCc1ccc(C(=O)NC(CC2CCCC2)C(=O)NC2CC2)s1 (configuration not stated) | inactive | inactive | –
7 | CCN1CCN(C(=O)N[C@@H](C(=O)N[C@@H]2C(=O)N3[C@@H]2SC(C)(C)[C@@H]3C(=O)O)c2ccccc2)C(=O)C1=O | inactive | inactive | –
8 | C/C=C1\[C@H](O[C@@H]2O[C@H](CO)[C@@H](O)[C@H](O)[C@H]2O)OC=C(C(=O)OCCc2ccc(O)cc2)[C@H]1CC(=O)OCCc1ccc(O)cc1 | inactive | inactive | –
9 | Cc1cn(C[C@H](N)C(=O)O)c(=O)n(Cc2ccsc2C(=O)O)c1=O | inactive | inactive | –
10 | CC(C)C1NC(=O)C(CC2(O)c3ccccc3N3C(=O)C(Cc4ccccc4)NC32)NC1=O (configuration not stated) | inactive | inactive | –
11 | CCC(C)C(=O)O[C@H]1C[C@](C)(O)[C@]23OC(C)(C)[C@H](C[C@H](OC(=O)c4ccccc4)[C@]2(COC(C)=O)[C@H]1OC(=O)C(C)CC)[C@H]3OC(C)=O (some centres not stated) | inactive | inactive | –
12 | O=C(O)c1ccc(NC(=O)[C@H](CC2CCCC2)n2cnc(C(F)(F)F)c2)nc1 | inactive | inactive | –
13 | C=C(C(=O)OC)[C@]12O[C@@](C)(CC[C@@]3(O)/C(=C\C)C(=O)O[C@]3(C)C[C@@H]1OC(=O)C(CO)CN1CCCC1C(=O)O)CC2=O (some centres not stated) | inactive | inactive | –
14 | C/C=C(\C)C(=O)O[C@H]1C=CC(=O)O[C@H]1/C=C/[C@H](O)[C@@H](C)O | inactive | inactive | –
15 | C/C(=C/CO)CC[C@H]1[C@]2(C)C[C@H](O)CC(C)(C)[C@H]2CC[C@]1(C)O | inactive | inactive | –
16 | CC(C)C1C(OC(=O)/C=C/c2ccccc2)CC2(C)OC2CCC2(C)OC2C1O (configuration not stated) | inactive | inactive | –
17 | CC1(C)CC2C(O)C3=C(CC(C)(O)C2C1)C(=O)OC3 (configuration not stated) | inactive | inactive | –
18 | COc1cc(Nc2nc3c(s2)CCCC3c2ccccc2)ccc1-n1cnc(C)c1 (configuration not stated) | – | inactive | -0.986% [at 19.1 µM]
19 | CC(C)=CCC[C@](C)(O[C@@H]1O[C@H](CO[C@@H]2O[C@@H](CO)[C@H](O)[C@H]2O)[C@@H](O)[C@H](O)[C@H]1O)[C@H]1CC[C@]2(C)[C@@H]1[C@H](O)C[C@@H]1[C@@]3(C)CC[C@H](O[C@@H]4O[C@H](CO)[C@@H](O)[C@H](O)[C@H]4O[C@@H]4O[C@H](CO)[C@@H](O)[C@H](O)[C@H]4O)C(C)(C)[C@@H]3CC[C@]12C | inactive | inactive | –
20 | C[C@H]1[C@H](C)CC[C@]2(C(=O)OC3OC(CO)C(O)C(O)C3O)CC[C@]3(C(=O)O)C(=CCC4[C@@]5(C)CC[C@H](O[C@@H]6O[C@@H](C)[C@H](OC7OC(CO)C(O)C(O)C7O)[C@@H](O)[C@H]6O)C(C)(C)C5CC[C@]43C)[C@H]12 (some centres not stated) | inactive | inactive | –
21 | O=C(O)/C=C/c1ccc(O[C@@H]2O[C@H](CO)[C@@H](O)[C@H](O)[C@H]2O)cc1 | inactive | inactive | –
22 | CC(=O)O[C@@H]1C(=O)C(C)=C(CCC(C)CC(=O)O)[C@@]2(C)CCCC(C)(C)C12 (some centres not stated) | inactive | inactive | –
23 | O=C(/C=C/c1ccc(O)cc1)OC[C@H]1O[C@@H](O/C(=C\c2ccccc2)C(=O)O)[C@H](O)[C@@H](O)[C@@H]1O | inactive | inactive | –
24 | C=C(COC(=O)C(C)C)C1Oc2cc(C(C)=O)ccc2C1OC(=O)C(C)C (configuration not stated) | inactive | inactive | –
25 | C=CCC1=C[C@]2(OC)[C@H](C)[C@@H](c3ccc(OC)c(OC)c3)O[C@]2(OC)CC1=O | inactive | inactive | –
26 | O=C(NC1CCN(CC(F)(F)F)CC1)c1ccc(-c2cccc(F)c2)nc1 | inactive | inactive | –
